# Data published in the supplement of paper PMC11577813, “Eurasian spruce bark beetle detects lanierone using a highly expressed specialist odorant receptor, present in several functional sensillum types” (BMC Biology, 2024).
# ± gives the standard deviation of the averaged measurements.
# Tests used:
# [1] = test system: (+)-isopinocamphone A-neuron OSN class; experiment: net action potential response of A-neuron (blank-subtracted) (spikes/s (Hz)); higher = stronger excitation; conditions: 10 µg on filter paper; neuron: A neuron (large spike amplitude)
# How it was run: (§1)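 Spikes were counted in AutoSpike for the large-amplitude A-neuron or the small-amplitude B-neuron, using 0.5 s windows across 1–4 sensilla. Responses were reported as spikes/s after subtraction of the pre-stimulus count and of the blank, averaged across sensilla. The recordings came from one fixed antenna of live lab-reared adult Ips typographus via tungsten electrodes under a humidified, charcoal-filtered airstream of 1.8 L/min, with each compound given as 10 μg in paraffin oil on filter paper in a pipette, pulsed for 0.5 s at 0.3 L/min.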
# [2] = test system: (+)-trans-4-thujanol A-neuron OSN class; experiment: as above; conditions: 10 µg on filter paper; neuron: A neuron (large spike amplitude)
# How it was run: as §1
# [3] = test system: (5S,7S)-trans-conophthorin A-neuron OSN class; experiment: as above; conditions: 10 µg on filter paper; neuron: A neuron (large spike amplitude)
# How it was run: as §1
# [4] = test system: myrcene A-neuron OSN class; experiment: as above; conditions: 10 µg on filter paper; neuron: A neuron (large spike amplitude)
# How it was run: as §1
# [5] = test system: p-cymene A-neuron OSN class; experiment: as above; conditions: 10 µg on filter paper; neuron: A neuron (large spike amplitude)
# How it was run: as §1
# [6] = test system: lanierone-responsive B-neuron OSN class (ItypOR36); experiment: net action potential response of lanierone B-neuron (blank-subtracted) (spikes/s (Hz)); higher = stronger excitation; conditions: 10 µg on filter paper, neuron: B neuron (small spike amplitude)
# How it was run: as §1
# [7] = test system: ipsdienol A-neuron OSN class; experiment: net action potential response of A-neuron (blank-subtracted) (spikes/s (Hz)); higher = stronger excitation; conditions: 10 µg on filter paper; neuron: A neuron (large spike amplitude)
# How it was run: as §1
# [8] = co-localized A-neuron class: (4S)-cis-verbenol
# [9] = co-localized A-neuron class: (5S,7S)-trans-conophthorin
# [10] = co-localized A-neuron class: (+)-isopinocamphone
# [11] = co-localized A-neuron class: (+)-trans-4-thujanol
# [12] = co-localized A-neuron class: ipsdienol
# [13] = co-localized A-neuron class: myrcene
# [14] = co-localized A-neuron class: p-cymene
Structure (SMILES),net action potential response [1],net action potential response [2],net action potential response [3],net action potential response [4],net action potential response [5],"net action potential response [6, 8]","net action potential response [6, 9]","net action potential response [6, 10]","net action potential response [6, 11]","net action potential response [6, 12]","net action potential response [6, 13]","net action potential response [6, 14]",net action potential response [7]
OCCc1ccccc1 [2-Phenylethanol],7.33 ± 3.1,3.5 ± 4.7,0 ± 1.6,0,2.67 ± 3.1,-4 ± 2,-3 ± 3.8,2 ± 3.5,1 ± 3.5,-3.33 ± 11,2,6 ± 10,
CCC/C=C/CO,-1.33 ± 4.2,0 ± 1.6,-0.667 ± 6.4,-2,1.33 ± 1.1,0.667 ± 6.4,4.67 ± 3.1,-0.667 ± 6.1,4 ± 2.8,2 ± 5.3,2,2 ± 2.8,
C=CC(=C)C[C@@H](O)CC(C)C (racemic) [(±)-Ipsenol],-1.33 ± 5,2 ± 2.8,-1.33 ± 6.1,-2,-4,-1.33 ± 5,0 ± 5.3,0 ± 3.5,0.5 ± 1.9,-5.33 ± 2.3,-4,-8 ± 5.7,19.3 ± 15
CC1=CCC2CC1C2(C)C (stereo not drawn) [(+)-α-Pinene],3.33 ± 3.1,2.5 ± 3,-1.5 ± 6.8,4,2.67 ± 1.1,0 ± 12,-0.5 ± 4.7,0.667 ± 5.8,2 ± 2.8,-4 ± 4,-4,1.33 ± 7,
C=CC(O)CCCCC (racemic) [(±)-1-Octen-3-ol],-4.67 ± 1.1,33 ± 24,1.5 ± 2.5,2,1.33 ± 1.1,-6.67 ± 5,-0.5 ± 2.5,-2 ± 4,0 ± 1.6,-3.33 ± 1.1,4,0.667 ± 3.1,-0.667 ± 2.3
"COc1ccc(C)cc1OC [3,4-Dimethoxytoluene]",0.667 ± 3.1,1.5 ± 3.8,2.67 ± 6.4,4,1.33 ± 1.1,5.33 ± 11,0 ± 7.2,1.33 ± 2.3,-1.5 ± 3.4,2 ± 6,2,-2 ± 6.9,
C=CCc1ccc(OC)c(OC)c1 [Eugenol methyl ether],-0.667 ± 5.8,0 ± 1.6,4 ± 2.3,0,4.67 ± 5,0 ± 8.7,-3 ± 5,4.67 ± 9,-2 ± 1.6,-1.33 ± 5,0,-3.33 ± 9.4,
CC(=O)OCCc1ccccc1 [2-Phenethyl acetate],0.667 ± 3.1,2.5 ± 4.1,2 ± 2,8,-1.33 ± 4.6,5.33 ± 13,-0.667 ± 3.1,-1.33 ± 3.1,0.5 ± 4.1,-6.67 ± 7,-6,-5.33 ± 2.3,-3.33 ± 4.2
C=CC(C)(C)O [2-Methyl-3-buten-2-ol],0.667 ± 1.1,7 ± 11,3.33 ± 4.2,-8,1 ± 1.4,-4.67 ± 5,-4.67 ± 7,2 ± 2,-3.5 ± 7.2,3.33 ± 11,4,-6 ± 2.8,
C=C(C)C1CC=C(C)C(=O)C1 (racemic) [(±)-Carvone],-1.33 ± 1.1,1 ± 2.6,1 ± 3.5,0,30 ± 22,-1.33 ± 5,1.5 ± 2.5,2.67 ± 2.3,1 ± 2.6,-4.67 ± 2.3,6,0 ± 5.3,
CC1=CC(=O)[C@@H]2C[C@H]1C2(C)C [(-)-Verbenone],0.667 ± 1.1,1 ± 4.8,-5 ± 4.8,-6,-0.667 ± 3.1,1.33 ± 6.4,-0.667 ± 1.1,-4.67 ± 6.1,4 ± 6.7,2 ± 4,6,2 ± 2,
CC/C=C/CCO,8.67 ± 14,27.5 ± 23,-2 ± 2,-4,0.667 ± 3.1,2 ± 4,-5.33 ± 6.1,-2 ± 5.3,-0.5 ± 6.6,0 ± 4,-2,-0.667 ± 3.1,
CC1=CCC2CC1C2(C)C (stereo not drawn) [(-)-α-Pinene],4 ± 3.5,-0.5 ± 1.9,2.67 ± 3.1,2,5.33 ± 6.4,-6 ± 4,-1.33 ± 2.3,2 ± 2,0 ± 5.7,-1.33 ± 4.2,2,-5.33 ± 4.6,
C=C1CCC2(C(C)C)CC12 (racemic) [(±)-Sabinene],0.667 ± 3.1,6.5 ± 5.5,0.667 ± 3.1,34,1.33 ± 6.4,0.667 ± 6.4,-1.33 ± 1.1,-1.33 ± 2.3,0.5 ± 1.9,1.33 ± 9.2,-4,-4 ± 5.3,
C=C(C)[C@@H]1CC=C(C)CC1 [(-)-Limonene],-0.667 ± 4.2,2 ± 1.6,0 ± 2,6,26.7 ± 13,-1.33 ± 5.8,-2.67 ± 3.1,-0.667 ± 2.3,2.5 ± 5.3,1.33 ± 4.6,-8,-1.33 ± 4.2,
C=CC(=C)CC(O)C=C(C)C (racemic) [(±)-Ipsdienol],-4.67 ± 1.1,-1.5 ± 1.9,-2.5 ± 1.9,40,-1.33 ± 4.2,2.67 ± 15,-0.5 ± 3.4,-2.67 ± 4.2,0 ± 1.6,-4.67 ± 10,-4,-0.667 ± 1.1,
CC1=CC(C)(C)C=C(O)C1=O [Lanierone],46.7 ± 9.2,-1.5 ± 1.9,-1.5 ± 7,0,1.33 ± 1.1,135 ± 24,141 ± 31,160 ± 24,155 ± 24,121 ± 13,144,151 ± 12,
CC(C)=CCC/C(C)=C/C=O [Citral (E/Z mix)],0.667 ± 5,0.5 ± 1.9,2 ± 7.2,2,-2 ± 2,-1.33 ± 4.6,-3.33 ± 4.2,1.33 ± 4.2,2 ± 8.2,-5.33 ± 7.6,0,-0.667 ± 4.2,1.33 ± 1.1
CC1=C[C@@H](O)[C@H]2C[C@@H]1C2(C)C [(-)-trans-Verbenol],0.667 ± 10,5.5 ± 5.7,13 ± 20,6,2 ± 2,-1.33 ± 9,-3.5 ± 6,1.33 ± 2.3,-2 ± 2.8,2 ± 4,-4,-2 ± 9.2,0.667 ± 3.1
CC(=O)CC/C=C(\C)CCC=C(C)C [Geranylacetone],2 ± 2,1 ± 4.8,4.67 ± 7,-2,3 ± 4.2,-2 ± 2,-2 ± 2,-1.33 ± 4.2,0 ± 4.3,-3.33 ± 5.8,-2,0 ± 2.8,2.67 ± 4.6
C=C1CCC2CC1C2(C)C (stereo not drawn) [(-)-β-Pinene],8 ± 7.2,1 ± 1.1,2 ± 6,18,0.667 ± 4.6,-0.667 ± 7.6,3.33 ± 3.1,-3.33 ± 4.6,-3 ± 4.2,0 ± 6,-8,0 ± 7.2,
Cc1ccc(C(C)C)cc1 [p-Cymene],-0.667 ± 2.3,0.5 ± 5.3,3.5 ± 3.4,0,146 ± 65,-3.33 ± 3.1,0.5 ± 2.5,-2 ± 3.5,-1.5 ± 4.4,-1.33 ± 5,4,-3.33 ± 5.8,2 ± 3.5
